Among the data in PubChem BioAssay (NCI) are growth values, retold here.

About 83,000 compounds went through this panel and 20% of them were active in at least one assay; those are over-represented in the sample as a whole.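 Results are percent growth after 48 hours of single-concentration exposure. 100 means growth as in untreated cells, lower positive values show inhibition; negative values down to -100 show cell death.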 Values without a mark were called inactive. Active and inactive are the calls of the source. Rule for the calls: active = growth percent below 10; inactive = the rest.

Test systems include T-47D breast; BT-549 breast; MDA-MB-435 melanoma; SW-620 colon; MCF7 breast; HCT-116 colon; HCC-2998 colon; KM12 colon.
Common to all, as to assay: NCI-60 one-dose screen, 48 h (100 = growth as untreated, 0 = no growth, -100 = all killed)
What all share (details): 10 µM unless noted

Consider `CCN1CCN(c2ccc(NC(=O)Nc3ccc4c(ccn4-c4ccnc(C(=O)NC)c4)c3)cc2C(F)(F)F)CC1`, for which the growth in the experiment on T-47D breast is 90.5%; in the experiment on BT-549 breast, 73.6%; with MDA-MB-435 melanoma, 70.4%; in the experiment with SW-620 colon it was -56.2% (active); in the experiment on MCF7 breast, 5.65% (active); with HCT-116 colon, 58.6%. The growth in the experiment on HCC-2998 colon was 93.9%; in the experiment on KM12 colon, 36.4%.

For the compound `O=C1Nc2ccccc2/C1=N\c1nnc(-c2ccccc2)o1`, the growth is 77.9% in the experiment with T-47D breast; 105% in the experiment with BT-549 breast; 102% in the experiment with MDA-MB-435 melanoma; 95.3% in the experiment with SW-620 colon; 66.3% with MCF7 breast; 103% in the experiment with HCT-116 colon. In addition, the growth with HCC-2998 colon was 111%; in the experiment with KM12 colon it was 96.7%.

As to `NC1CC2(CCN(c3cnc(C(=O)Nc4cc(F)cc5cccnc45)cn3)CC2)C1`, the growth with T-47D breast is 64.5%; in the experiment on BT-549 breast it was 84.8%; in the experiment with MDA-MB-435 melanoma, 70.9%; in the experiment on SW-620 colon, 42.8%; in the experiment with MCF7 breast it was 46.2%; with HCT-116 colon, 38.5%. The growth with HCC-2998 colon was 83.7%; in the experiment on KM12 colon, 81.7%.

Regarding `NC1C2CCC1CN(c1cnc(C(=O)Nc3cc(F)cc4cccnc34)cn1)C2` (stereo not drawn), the growth in the experiment with T-47D breast was 34.2%; in the experiment with BT-549 breast it was 94.7%; in the experiment on MDA-MB-435 melanoma it was 75.5%; in the experiment on SW-620 colon, 25%; in the experiment on MCF7 breast it was 3.24% (active); in the experiment on HCT-116 colon, 15.8%. For the same compound, the growth with HCC-2998 colon was 79.3%; in the experiment on KM12 colon it was 77.1%.

Take `O=S1SC(c2ccccc2)=NN1c1cc(F)cc(F)c1` (stereo not drawn): the growth is 1.86% (active) in the experiment on T-47D breast; 7.34% (active) in the experiment with BT-549 breast; 63.3% in the experiment on MDA-MB-435 melanoma; 59.2% in the experiment on SW-620 colon; 35.6% with MCF7 breast; 16.5% in the experiment with HCT-116 colon. Further, the growth was 79.6% in the experiment with HCC-2998 colon and 41.7% with KM12 colon.

For `COc1cc(NC(=O)Nc2cccc(-c3cc(=O)c4c(OC)c(OC)c(OC)cc4o3)c2)cc(OC)c1OC`, the growth was 11.9% with T-47D breast; 31.9% in the experiment with BT-549 breast; 57.1% with MDA-MB-435 melanoma; 41.3% in the experiment with SW-620 colon; 40.7% in the experiment with MCF7 breast; 28.9% in the experiment with HCT-116 colon. The growth in the experiment on HCC-2998 colon was 60.7%; with KM12 colon it was 38.7%.

Take `O=C(CCCCCCN1CC(=O)N2[C@@H](c3cccs3)c3[nH]c4ccccc4c3C[C@H]2C1=O)NO`: the growth with T-47D breast was 42.7%; in the experiment with BT-549 breast, 104%; in the experiment with MDA-MB-435 melanoma, 80.8%; with SW-620 colon, 82.7%; with MCF7 breast, 52.1%; in the experiment with HCT-116 colon, 60.5%. For the same compound, the growth in the experiment on HCC-2998 colon is 101%; in the experiment on KM12 colon it was 81.8%.

In the case of `O=C(CSc1nc2ccccc2c(=O)n1-c1ccc(Cl)c(Cl)c1)Nc1ccc(S(=O)(=O)Nc2ccc(Cl)nn2)cc1`, the growth in the experiment with T-47D breast is 85.9%; in the experiment with BT-549 breast, 94.4%; in the experiment with MDA-MB-435 melanoma it was 97.8%; in the experiment on SW-620 colon, 89.7%; in the experiment with MCF7 breast, 95.6%; with HCT-116 colon, 92%. Also, the growth in the experiment on HCC-2998 colon is 95.1%; in the experiment on KM12 colon it was 102%.

Turning to `Clc1cccc(/C=N/Nc2nc(N/N=C/c3cccc(Cl)c3)nc(N3CCOCC3)n2)c1`, the growth is 68.5% with T-47D breast; 92.7% with BT-549 breast; 49.3% with MDA-MB-435 melanoma; 18.1% in the experiment on SW-620 colon; 43% in the experiment with MCF7 breast; 22.8% with HCT-116 colon. Further, the results for the growth in the experiment on HCC-2998 colon and in the experiment with KM12 colon were 59% and 30.2%, respectively.

Take `CC1(C)C=Cc2cc(/C(N)=N/C(N)=N/c3nc4ccccc4s3)ccc2O1`: the growth in the experiment with T-47D breast is 77.6%; in the experiment on BT-549 breast, 86.1%; with MDA-MB-435 melanoma, 99.3%; in the experiment on SW-620 colon, 102%; in the experiment with MCF7 breast it was 67.2%; in the experiment with HCT-116 colon it was 59.2%. Besides, the growth is 109% with HCC-2998 colon and 61.5% in the experiment on KM12 colon.

Regarding `COc1ccc(-c2c3c(cn2Cc2cccc(OC)c2)-c2oncc2CCC3)cc1`, the growth was 75.7% in the experiment with T-47D breast; 105% in the experiment on BT-549 breast; 98.1% in the experiment on MDA-MB-435 melanoma; 96.4% in the experiment on SW-620 colon; 96.9% in the experiment with MCF7 breast; 96.9% with HCT-116 colon. Moreover, the results for the growth with HCC-2998 colon and in the experiment with KM12 colon were 111% and 83.1%, respectively.

Consider `O=C(CCCCCCNC(=O)C(O)(O)C(F)(F)F)Nc1nc2ccccc2s1`, for which the growth in the experiment on T-47D breast is 12.1%; in the experiment on BT-549 breast, 13%; in the experiment on MDA-MB-435 melanoma, 4.88% (active); in the experiment on SW-620 colon, 4.75% (active); with MCF7 breast, 9.8% (active); with HCT-116 colon it was 2.81% (active). Further, the growth in the experiment on HCC-2998 colon was -39.8% (active); in the experiment on KM12 colon, 7.52% (active).

`Cc1csc(/N=C(N)/N=C(\N)c2cccs2)n1`: the growth is 95.9% in the experiment on T-47D breast; 134% with BT-549 breast; 106% in the experiment on MDA-MB-435 melanoma; 106% with SW-620 colon; 81.2% in the experiment on MCF7 breast; 107% in the experiment with HCT-116 colon. The figures for the growth in the experiment with HCC-2998 colon and in the experiment on KM12 colon were 116% and 97.8%, respectively.

As for `O=C(O)c1ccc(-n2c(=O)n(-c3cccc(C(F)(F)F)c3)c(=O)c3cc(-c4ccc(F)cc4F)ccc32)cc1`, the growth with T-47D breast is -5.81% (active); in the experiment with BT-549 breast, -3.47% (active); in the experiment on MDA-MB-435 melanoma, 5.93% (active); with SW-620 colon it was 15.5%; in the experiment on MCF7 breast it was 1.46% (active); in the experiment with HCT-116 colon it was 4.2% (active). The figures for the growth with HCC-2998 colon and in the experiment with KM12 colon were 13.4% and 4.47% (active), respectively.

Consider `Nc1cc(C(=O)N/N=C\c2ccc(OC(F)F)c(OC3CCCC3)c2)nn1CC(O)c1ccccc1` (stereo not drawn), for which the growth in the experiment with T-47D breast is 83.6%; with BT-549 breast it was 118%; with MDA-MB-435 melanoma it was 103%; with SW-620 colon, 103%; with MCF7 breast, 89%; in the experiment on HCT-116 colon, 103%. For the same compound, the figures for the growth with HCC-2998 colon and in the experiment with KM12 colon were 114% and 95.6%, respectively.

For `C=C(C=O)[C@@H]1CC[C@]2(C(=O)O)CC[C@]3(C)C(CC[C@@H]4[C@@](C)(CCC#N)[C@H](C(=C)C=O)CC[C@]43C)[C@@H]12` (stereo partly drawn), the growth in the experiment with T-47D breast was 28.1%; in the experiment on BT-549 breast, 28.9%; in the experiment on MDA-MB-435 melanoma, -9.89% (active); in the experiment on SW-620 colon it was 10.9%; in the experiment on MCF7 breast it was 14.3%; with HCT-116 colon, -82.8% (active). Also, the growth with HCC-2998 colon is 108%; in the experiment with KM12 colon, 92%.
